The values below come from ChEMBL document CHEMBL3433997, “St. Jude Leishmania screening dataset” (2016).

Structures are written as SMILES.

The first assay deals with Hexose transporter 1 (Plasmodium falciparum) (UniProt O97467). The experiment in a line: ST_JUDE_LEISH: Cytotoxicity at 2uM final concentration against transgenic Leishmania Mexicana promastigotes LmPfHT that are glucose transport deficient and complemented with the Plasmodium falciparum hexose transporter. Activity is measured by DNA content using SYBR green in vitro. The assay is classed as functional.
In general, inhibition refers to the drop in the measured response relative to a control, in per cent. As to `COc1ccc(NC(=O)c2ccc(Br)c(C)c2)cc1N1CCN(CCCCc2ccccc2)CC1`, the inhibition amounted to 0.21%.
Turning to `CC(C)C[C@@H](/C=N/N1CCOC1=O)NC(=O)[C@H](CC(C)C)NC(=O)c1ccc(OCCN2CCOCC2)cc1`, the inhibition was 6.46%.
Take `O=C(Cc1ccc([N+](=O)[O-])cc1)N1CCc2cc3nccc(N4CCN5CCC[C@@H]5C4)c3cc21`: the inhibition worked out at 0.39%.
In the case of `O=C(/C=C/c1ccc(Cl)c(Cl)c1)N1CCC(CCN2CCC(c3c[nH]c4cc5c(cc34)OCO5)CC2)CC1`, the inhibition stood at 0.01%.
Still for that read-out and setting: the result for `CCNc1cc(C(=O)N[C@@H](Cc2ccoc2)[C@H](O)CNC(C)CCCC(C)C)cc(N2CCCCS2(=O)=O)c1` (stereo not given in full) reads 0.7%; that for `CC(C)(C)C1CC(=O)CC2C(=O)N(C3CCCCC3)C(=O)C21` (stereo not given), 2.76%; that for `COc1ccc(-c2cccc(NC(=O)c3cccc(Cl)c3)c2)cc1CN(C)CCN(C)C`, 0.75%.
Same read-out and setting: as for `COc1ccc(CNCCc2cccs2)cc1-c1ccc(S(=O)(=O)NCCN2CCCC2)cc1`, the figure is 5.79%; as for `FC(F)(F)CNc1nc(Nc2ccc3ncccc3c2)nc2[nH]ccc12`, 17.9%.
In the case of `COc1cc(Cc2cnc(N)nc2N)cc(OCCCCCC(N)=O)c1OC`, the inhibition was -2.79%.
Consider `Cc1cccc(Nc2nccc(NCC(O)c3ccc(C(F)(F)F)cc3)n2)c1` (stereo not given), for which the inhibition was 11.4%.
For `COc1ccc(CNC(=O)c2cnc3cc(-c4c(C)noc4C)ccc3c2Nc2ccccc2C(C)(C)C)cc1`, the inhibition turned out to be 4.17%.
For `CC(C)c1ccc(OCC(O)CN(C)C(C)C(O)c2ccccc2)c(Br)c1` (stereo not given), the inhibition turned out to be 12.5%.
On to `O=C(/C=C/c1ccc(-c2nc3ccc(Cl)cc3[nH]2)cc1)NC1CCN(Cc2ccccc2)CC1`, for which the inhibition is 1.66%.
For the molecule `O=C(Nc1ccccc1)N1CCC(CN2CCOC(c3ccccc3)(c3ccccc3)C2)CC1`, the inhibition was determined as 4.78%.
On the same count and under the same terms, as for `Fc1ccc(-c2cc3ncnc(N4CCN(CCN5CCCC5)CC4)c3s2)cc1`, the figure is 12.9%; as for `CCc1nc2c(cnn2CC)c(NC2CCOCC2)c1CNC(=O)c1ccoc1C`, 6.38%.
Consider `Cc1cc(NC2CCN(CC3CCCCC3)CC2)nc(Nc2ccccc2Cl)n1`, for which the inhibition came to 6.27%.
The same measure, in the same setting: the result for `Fc1cc(Cl)ccc1Nc1ccnc2cc(I)ccc12` reads 5.41%; that for `CCc1cn2c3c(cc(C(=O)N[C@@H](Cc4ccccc4)[C@H](O)CNC4CCOCC4)cc13)N(C(C)C)S(=O)(=O)CC2`, 3.8%.
As for `CCCC(=O)Nc1ccc(OCCN(Cc2ccccc2OC(F)(F)F)c2ccc(C(F)(F)F)c(C#N)c2)cc1`, the inhibition turned out to be 1.7%.
Still for that read-out and setting: as for `Cc1ccc(CN2CCCCC(NC(=O)c3cc4ccccc4s3)C2)cc1` (stereo not given), the figure is 0.49%.
On the same count and under the same terms, the result for `COc1ccc2c(NCCc3ccccc3)cc(-c3ccccc3)nc2c1` reads 10.8%.
The same measure, in the same setting: the result for `O=S(=O)(c1cc(Cl)sc1Cl)N(CCC(O)(C(F)(F)F)C(F)(F)F)Cc1cccc(O)c1` reads 0.45%; that for `COc1ccc(-c2ccc(Nc3cccc(S(=O)(=O)CCN4CCC(CCN(C)C)CC4)c3)nc2)cn1`, -1.68%.
Consider `Cc1ccc(CN2CCCN(Cc3cccc(NC(=O)c4ccc(Cl)c(Cl)c4)c3)CC2)cc1`, for which the inhibition was -2.91%.
Consider `Cc1nc(C)c(CC(=O)Nc2cccc(-c3cccc(-c4nc5cccc(C)c5[nH]4)c3)c2)s1`, for which the inhibition was -0.36%.
As for `CCn1c(-c2nonc2N)nc2c(Cl)ncc(O[C@H](CCN)c3ccccc3F)c21`, the inhibition amounted to 48.5%.
Regarding `FC(F)(F)c1ccc(/C=C/c2cncnc2Nc2ccc3[nH]c(Cc4ccccc4)nc3c2)cc1`, the inhibition was 6.03%.
Same read-out and setting: as for `CCCCCCNCCOc1ccc(-c2nc(-c3ccccc3)c(-c3ccccc3)[nH]2)cc1`, the figure is 1.32%; as for `Cc1c(Cn2ncc(N3CCC(N)CC3)c(Cl)c2=O)cccc1NC(=O)Nc1ccc(-c2ccccc2)cc1`, 4.24%.
Take `O=C1C[C@@H]([S+]([O-])Cc2nccs2)N1CCOCCCCCCc1ccc(Cl)cc1` (stereo not given in full): the inhibition is 8.24%.
For the molecule `COc1ccc2cc(-c3nc(-c4c(Cl)cccc4Cl)[nH]c3-c3ccnc(NCCCN4CCCCC4C)c3)ccc2c1` (stereo not given), the inhibition is -0.07%.
On the same count and under the same terms, the result for `CN1CC=C(c2csc3ccc(NC(=O)Nc4ccc(-c5ccncc5)c5ccccc45)cc23)CC1` reads 3.39%.
The same measure, in the same setting: the result for `Cc1cc(NC(=O)Nc2ccc(C#N)cc2)c2ccccc2n1` reads 4.35%; that for `O=C(NCCCCN1CCC(c2ccc3c(c2OCCO)CCCC3)CC1)c1ccc2oc(-c3ccc(C(F)(F)F)cc3)cc2c1`, 2.49%; that for `O=C(/C=C/c1cccc(Cl)c1)N1CCC(C(O)CN2CCC3(CC2)CN(C(=O)/C=C/c2cccc(Cl)c2)c2ccccc23)CC1` (stereo not given), 1.87%.
For the molecule `O=C(CC(c1ccccc1)c1ccccc1O)N1CCOCC1` (stereo not given), the inhibition came to 1.12%.
As for `COc1cc2c(c(Cl)c1OC)CCN(Cc1ccccc1)CC2c1ccc(C(N)=O)cc1` (stereo not given), the inhibition was 1.77%.
Same read-out and setting: the result for `O=C(Nc1ccc(Cl)c(C(F)(F)F)c1)NC1CCN(CCCCCNC(=O)C2CC2c2ccc(Cl)c(Cl)c2)CC1` (stereo not given) reads 9.26%.

The target in another assay is Glucose transporter (Leishmania mexicana) (UniProt O61059). The experiment in a line: ST_JUDE_LEISH: Cytotoxicity at 2uM final concentration against transgenic Leishmania Mexicana promastigotes LmGT2 that are glucose transport deficient and complemented with the L. Mexicana glucose transporter 2. Activity is measured by DNA content using SYBR green in vitro. In kind it is functional.
Consider `COc1ccc(NC(=O)c2ccc(Br)c(C)c2)cc1N1CCN(CCCCc2ccccc2)CC1`, for which the inhibition turned out to be 0.85%.
Still for that read-out and setting: the result for `CC(C)C[C@@H](/C=N/N1CCOC1=O)NC(=O)[C@H](CC(C)C)NC(=O)c1ccc(OCCN2CCOCC2)cc1` reads 3.93%.
Still for that read-out and setting: as for `O=C(Cc1ccc([N+](=O)[O-])cc1)N1CCc2cc3nccc(N4CCN5CCC[C@@H]5C4)c3cc21`, the figure is 2.97%; as for `O=C(/C=C/c1ccc(Cl)c(Cl)c1)N1CCC(CCN2CCC(c3c[nH]c4cc5c(cc34)OCO5)CC2)CC1`, -0.27%; as for `CCNc1cc(C(=O)N[C@@H](Cc2ccoc2)[C@H](O)CNC(C)CCCC(C)C)cc(N2CCCCS2(=O)=O)c1` (stereo not given in full), 0.83%.
Regarding `CC(C)(C)C1CC(=O)CC2C(=O)N(C3CCCCC3)C(=O)C21` (stereo not given), the inhibition is 3.68%.
The same measure, in the same setting: the result for `COc1ccc(-c2cccc(NC(=O)c3cccc(Cl)c3)c2)cc1CN(C)CCN(C)C` reads -1.29%.
For `COc1ccc(CNCCc2cccs2)cc1-c1ccc(S(=O)(=O)NCCN2CCCC2)cc1`, the inhibition came to 2.85%.
Same read-out and setting: the result for `FC(F)(F)CNc1nc(Nc2ccc3ncccc3c2)nc2[nH]ccc12` reads 8.14%; that for `COc1cc(Cc2cnc(N)nc2N)cc(OCCCCCC(N)=O)c1OC`, 1.17%; that for `Cc1cccc(Nc2nccc(NCC(O)c3ccc(C(F)(F)F)cc3)n2)c1` (stereo not given), 2.83%.
Same read-out and setting: the result for `COc1ccc(CNC(=O)c2cnc3cc(-c4c(C)noc4C)ccc3c2Nc2ccccc2C(C)(C)C)cc1` reads 1.52%; that for `CC(C)c1ccc(OCC(O)CN(C)C(C)C(O)c2ccccc2)c(Br)c1` (stereo not given), 10.4%.
On to `O=C(/C=C/c1ccc(-c2nc3ccc(Cl)cc3[nH]2)cc1)NC1CCN(Cc2ccccc2)CC1`, for which the inhibition amounted to 3.7%.
On the same count and under the same terms, as for `O=C(Nc1ccccc1)N1CCC(CN2CCOC(c3ccccc3)(c3ccccc3)C2)CC1`, the figure is 7.57%; as for `Fc1ccc(-c2cc3ncnc(N4CCN(CCN5CCCC5)CC4)c3s2)cc1`, 11.1%.
Still for that read-out and setting: the result for `CCc1nc2c(cnn2CC)c(NC2CCOCC2)c1CNC(=O)c1ccoc1C` reads 2.97%; that for `Cc1cc(NC2CCN(CC3CCCCC3)CC2)nc(Nc2ccccc2Cl)n1`, 0.85%; that for `Fc1cc(Cl)ccc1Nc1ccnc2cc(I)ccc12`, 3.25%.
The same measure, in the same setting: the result for `CCc1cn2c3c(cc(C(=O)N[C@@H](Cc4ccccc4)[C@H](O)CNC4CCOCC4)cc13)N(C(C)C)S(=O)(=O)CC2` reads 0.93%.
Consider `CCCC(=O)Nc1ccc(OCCN(Cc2ccccc2OC(F)(F)F)c2ccc(C(F)(F)F)c(C#N)c2)cc1`, for which the inhibition came out at 2.31%.
On to `Cc1ccc(CN2CCCCC(NC(=O)c3cc4ccccc4s3)C2)cc1` (stereo not given), for which the inhibition is -8.68%.
With `COc1ccc2c(NCCc3ccccc3)cc(-c3ccccc3)nc2c1`, the inhibition is 4.05%.
Same read-out and setting: the result for `O=S(=O)(c1cc(Cl)sc1Cl)N(CCC(O)(C(F)(F)F)C(F)(F)F)Cc1cccc(O)c1` reads 2.62%; that for `COc1ccc(-c2ccc(Nc3cccc(S(=O)(=O)CCN4CCC(CCN(C)C)CC4)c3)nc2)cn1`, 1.63%; that for `Cc1ccc(CN2CCCN(Cc3cccc(NC(=O)c4ccc(Cl)c(Cl)c4)c3)CC2)cc1`, -0.82%.
The same measure, in the same setting: as for `Cc1nc(C)c(CC(=O)Nc2cccc(-c3cccc(-c4nc5cccc(C)c5[nH]4)c3)c2)s1`, the figure is -0.58%; as for `CCn1c(-c2nonc2N)nc2c(Cl)ncc(O[C@H](CCN)c3ccccc3F)c21`, 20.2%; as for `FC(F)(F)c1ccc(/C=C/c2cncnc2Nc2ccc3[nH]c(Cc4ccccc4)nc3c2)cc1`, 3.94%.
As to `CCCCCCNCCOc1ccc(-c2nc(-c3ccccc3)c(-c3ccccc3)[nH]2)cc1`, the inhibition stood at 1.62%.
As to `Cc1c(Cn2ncc(N3CCC(N)CC3)c(Cl)c2=O)cccc1NC(=O)Nc1ccc(-c2ccccc2)cc1`, the inhibition was determined as 5.11%.
With `O=C1C[C@@H]([S+]([O-])Cc2nccs2)N1CCOCCCCCCc1ccc(Cl)cc1` (stereo not given in full), the inhibition is 9.2%.
Still for that read-out and setting: as for `COc1ccc2cc(-c3nc(-c4c(Cl)cccc4Cl)[nH]c3-c3ccnc(NCCCN4CCCCC4C)c3)ccc2c1` (stereo not given), the figure is 0.19%; as for `CN1CC=C(c2csc3ccc(NC(=O)Nc4ccc(-c5ccncc5)c5ccccc45)cc23)CC1`, -1.21%.
With `Cc1cc(NC(=O)Nc2ccc(C#N)cc2)c2ccccc2n1`, the inhibition was 0.95%.
Same read-out and setting: as for `O=C(NCCCCN1CCC(c2ccc3c(c2OCCO)CCCC3)CC1)c1ccc2oc(-c3ccc(C(F)(F)F)cc3)cc2c1`, the figure is 2.18%; as for `O=C(/C=C/c1cccc(Cl)c1)N1CCC(C(O)CN2CCC3(CC2)CN(C(=O)/C=C/c2cccc(Cl)c2)c2ccccc23)CC1` (stereo not given), 0.82%; as for `O=C(CC(c1ccccc1)c1ccccc1O)N1CCOCC1` (stereo not given), -0.06%.
Still for that read-out and setting: as for `COc1cc2c(c(Cl)c1OC)CCN(Cc1ccccc1)CC2c1ccc(C(N)=O)cc1` (stereo not given), the figure is 1.62%; as for `O=C(Nc1ccc(Cl)c(C(F)(F)F)c1)NC1CCN(CCCCCNC(=O)C2CC2c2ccc(Cl)c(Cl)c2)CC1` (stereo not given), 6.43%.
